Measured potencies and affinities stand elsewhere.

The first experiment has as its system Staphylococcus aureus. The settings on record: Concentration 32 ug.mL-1; ASSAY_TEST Inhibition of Bacterial Growth; detection method Absorption (OD600); MEDIA CAMHB; plate type 384well; NBS; CORNING #3640; time 18 hr.
On to `COc1ccc2c(c1)CCC(=Cc1ccccn1)C2=O`, for which the Inhibition (usually the relative decrease from the control value, in per cent) was found to be 14.37%.

As to `COc1ccc2c(c1)CCC(=Cc1cccnc1)C2=O`, the Inhibition came out at 11.8%.

As to `COc1ccc2c(c1)CCC(=Cc1cccnc1Cl)C2=O`, the Inhibition came to 1.26%.

`COc1ccc2c(c1)C(=O)C(=Cc1cnccc1OC)CC2`: the Inhibition was found to be 16.33%.

Consider `COc1cccc2c1CCC(=Cc1cccc(C=C3CCc4c(OC)cccc4C3=O)c1)C2=O`, for which the Inhibition was -26.12%.

In the case of `COc1ccc2c(c1)C(=O)C(=Cc1cccnc1Br)CC2`, the Inhibition is given as 5.72%.

For the molecule `COc1ccc2c(c1)CCC(=Cc1ccco1)C2=O`, the Inhibition is 19.21%.

For `COc1ccc2c(c1)CCC(=Cc1ccoc1)C2=O`, the Inhibition is 24.71%.

For `COc1ccc2c(c1)CCC(=Cc1cncc(Br)c1)C2=O`, the Inhibition was 0.4%.

`COc1ccc2c(c1)CCC(=Cc1cnccc1OC)C2=O`: the Inhibition was determined as 0.49%.

`COc1cccc2c1CCC(=Cc1ccco1)C2=O`: the Inhibition is on record as 13.6%.

As for `CC(C)(C)OC(=O)N1CC(=Cc2ccco2)C(=O)/C(=C/c2ccco2)C1`, the Inhibition was 17.59%.

As to `CC(C)(C)OC(=O)N1CC(=Cc2ccoc2)C(=O)/C(=C/c2ccoc2)C1`, the Inhibition was 3.94%.

For `Cc1ccc(C=C2CN(C(=O)OC(C)(C)C)C/C(=C\c3ccc(C)cc3C)C2=O)c(C)c1`, the Inhibition came to 9.56%.

For `COc1cc2c(cc1OC)C(=O)C(=Cc1ccco1)CC2`, the Inhibition amounted to 23.29%.

For the molecule `COc1ccc2c(c1)C(=O)C(=Cc1cccnc1Cl)CC2.Cl`, the Inhibition came to 20.04%.

In the case of `COc1cccc2c1CCC(=Cc1ccoc1)C2=O`, the Inhibition was 21.03%.

With `COc1ccc2c(c1)C(=O)C(=Cc1cccc(C=C3CCc4ccc(OC)cc4C3=O)c1)CC2`, the Inhibition was found to be 5.74%.

With `COc1ccc2c(c1)C(=O)C(=Cc1ccccn1)CC2`, the Inhibition is on record as 11.08%.

For `COc1ccc2c(c1)C(O)C(=Cc1cccnc1Cl)CC2` (configuration not stated), the Inhibition is 5.45%.

For `COc1ccc2c(c1)C(=O)C(=Cc1cccnc1OC)CC2`, the Inhibition is recorded as 16.7%.

As for `COc1cc2c(cc1OC)C(=O)C(=Cc1ccoc1)CC2`, the Inhibition is reported as 22.02%.

With `COc1ccc2c(c1)CCC(=Cc1ccc(OC)nc1)C2=O`, the Inhibition was -4.04%.

Consider `COc1ccc2c(c1)CCC(=Cc1cccnc1Br)C2=O`, for which the Inhibition is reported as 11.61%.

Regarding `COc1ccc2c(c1)C(=O)C(=Cc1ccoc1)CC2`, the Inhibition turned out to be 24.21%.

As for `COc1ccc2c(c1)C(=O)C(=Cc1cccnc1)CC2`, the Inhibition is recorded as 17.94%.

For the molecule `COc1ccc2c(c1)C(=O)C(=Cc1cccnc1Cl)CC2`, the Inhibition amounted to 6.88%.

In the case of `COc1ccc2c(c1)C(=O)C(=Cc1ccco1)CC2`, the Inhibition was 20.52%.

On to `COc1ccc2c(c1)CCC(=Cc1ccncc1)C2=O`, for which the Inhibition amounted to 16.04%.

Regarding `COc1ccc(/C=C/C(=O)c2ccc(OCc3ccc(Br)cc3)cc2)cc1OC`, the Inhibition is -11.78%.

As to `COc1ccc2c(c1)C(=O)C(=Cc1cncc(Br)c1)CC2`, the Inhibition stood at 75.2%.

For a further experiment, the system named is Escherichia coli. Conditions: Concentration 32 ug.mL-1; ASSAY_TEST Inhibition of Bacterial Growth; detection method Absorption (OD600); MEDIA CAMHB; plate type 384well; NBS; CORNING #3640; time 18 hr.
Consider `COc1ccc2c(c1)CCC(=Cc1ccccn1)C2=O`, for which the Inhibition was found to be 1.84%.

For `COc1ccc2c(c1)CCC(=Cc1cccnc1)C2=O`, the Inhibition is 5.55%.

Turning to `COc1ccc2c(c1)CCC(=Cc1cccnc1Cl)C2=O`, the Inhibition was -0.89%.

For the molecule `COc1ccc2c(c1)C(=O)C(=Cc1cnccc1OC)CC2`, the Inhibition was 1.39%.

In the case of `COc1cccc2c1CCC(=Cc1cccc(C=C3CCc4c(OC)cccc4C3=O)c1)C2=O`, the Inhibition is listed as -22.27%.

`COc1ccc2c(c1)C(=O)C(=Cc1cccnc1Br)CC2`: the Inhibition was 0.26%.

As for `COc1ccc2c(c1)CCC(=Cc1ccco1)C2=O`, the Inhibition was found to be 7.9%.

Consider `COc1ccc2c(c1)CCC(=Cc1ccoc1)C2=O`, for which the Inhibition is recorded as 8.45%.

Turning to `COc1ccc2c(c1)CCC(=Cc1cncc(Br)c1)C2=O`, the Inhibition was -0.04%.

Turning to `COc1ccc2c(c1)CCC(=Cc1cnccc1OC)C2=O`, the Inhibition is given as -6.17%.

With `COc1cccc2c1CCC(=Cc1ccco1)C2=O`, the Inhibition is reported as 5.5%.

For the molecule `CC(C)(C)OC(=O)N1CC(=Cc2ccco2)C(=O)/C(=C/c2ccco2)C1`, the Inhibition was found to be 1.8%.

For the molecule `CC(C)(C)OC(=O)N1CC(=Cc2ccoc2)C(=O)/C(=C/c2ccoc2)C1`, the Inhibition is reported as -5.28%.

Take `Cc1ccc(C=C2CN(C(=O)OC(C)(C)C)C/C(=C\c3ccc(C)cc3C)C2=O)c(C)c1`: the Inhibition is recorded as -6.82%.

`COc1cc2c(cc1OC)C(=O)C(=Cc1ccco1)CC2`: the Inhibition is reported as 6.96%.

With `COc1ccc2c(c1)C(=O)C(=Cc1cccnc1Cl)CC2.Cl`, the Inhibition is listed as 2.21%.

`COc1cccc2c1CCC(=Cc1ccoc1)C2=O`: the Inhibition is given as -0.51%.

Consider `COc1ccc2c(c1)C(=O)C(=Cc1cccc(C=C3CCc4ccc(OC)cc4C3=O)c1)CC2`, for which the Inhibition came to 2.05%.

On to `COc1ccc2c(c1)C(=O)C(=Cc1ccccn1)CC2`, for which the Inhibition is 3.58%.

As for `COc1ccc2c(c1)C(O)C(=Cc1cccnc1Cl)CC2` (configuration not stated), the Inhibition amounted to 4.12%.

Turning to `COc1ccc2c(c1)C(=O)C(=Cc1cccnc1OC)CC2`, the Inhibition was 4.57%.

As to `COc1cc2c(cc1OC)C(=O)C(=Cc1ccoc1)CC2`, the Inhibition is listed as 2.08%.

For the molecule `COc1ccc2c(c1)CCC(=Cc1ccc(OC)nc1)C2=O`, the Inhibition amounted to 1.52%.

For the molecule `COc1ccc2c(c1)CCC(=Cc1cccnc1Br)C2=O`, the Inhibition is on record as -5.29%.

On to `COc1ccc2c(c1)C(=O)C(=Cc1ccoc1)CC2`, for which the Inhibition is recorded as 0.87%.

For `COc1ccc2c(c1)C(=O)C(=Cc1cccnc1)CC2`, the Inhibition worked out at 4.25%.

`COc1ccc2c(c1)C(=O)C(=Cc1cccnc1Cl)CC2`: the Inhibition is on record as -2.48%.

For the molecule `COc1ccc2c(c1)C(=O)C(=Cc1ccco1)CC2`, the Inhibition was found to be 4.79%.

On to `COc1ccc2c(c1)CCC(=Cc1ccncc1)C2=O`, for which the Inhibition turned out to be 3.11%.

Consider `COc1ccc(/C=C/C(=O)c2ccc(OCc3ccc(Br)cc3)cc2)cc1OC`, for which the Inhibition is -9.61%.

For the molecule `COc1ccc2c(c1)C(=O)C(=Cc1cncc(Br)c1)CC2`, the Inhibition came out at 2%.

For the origin of these results see ChEMBL document CHEMBL4513147, “CO-ADD screening of Armstrong State University (GA, USA) compounds”.
